Measurements reported in PubChem BioAssay (NCATS).
“And” between values parts separate entries of the source, which are not always exact repeats. Equal entries are not always repeated. Results filed as inconclusive are left out. The source made the active and inactive calls. Unless noted, calls follow the shape of the dose curve; as a rule, active = well fitted curve in the direction sought with a large enough effect; inconclusive = small, poorly fitted or top-dose-only effect, or another doubt; inactive = no such curve, though single readings can be large; an effect the other way counts as inactive or inconclusive.

How the values were obtained:
[1] = qHTS Screen of the MIPE 4.0 Collection Against Ewings Sarcoma (TC32) (AID 1259256); also: nearly all actives have a fitted effect of over 45% in size; also: potency is read from the fitted curve at half-maximal effect
Method in brief: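 Compound titrations go onto adherent log-phase cells 4 h after seeding, incubate 48 h at 37C, then CellTiter-Glo luminescence reports viability relative to DMSO and cell-free controls.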

[2] = Identifying Small Molecule Inhibitors of Pancreatic Cancer Stem Cells (SN12C, Adherent) (AID 1259358);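 also: cell survival measured after 48 h of compound exposure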; also: potency is read from the fitted curve at half-maximal effect
Method in brief: (§1)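 Viability is scored by CellTiter-Glo luminescence 48 h after dosing, expressed as percent activity against vehicle and no-cell references. Spheroid formats rely on cells cultured 14 days in stem cell media beforehand.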

[3] = Identifying Small Molecule Inhibitors of Pancreatic Cancer Stem Cells (SN12C, Spheroid) (AID 1259360); settings: Potency: SN12C spheroid viability; also: potency is read from the fitted curve at half-maximal effect
Method in brief: (§2)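 Adherent (2D) versus sphere (3D) formats; spheres generated 14 d in SCM beforehand. Compound transferred by pin tool after 4 h, 48 h incubation, CellTiter-Glo endpoint.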

[4] = Identifying Small Molecule Inhibitors of Pancreatic Cancer Stem Cells (A278, Adherent) (AID 1259361);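 also: viability read after 48 h compound exposure; nearly all actives have a fitted effect of over 35% in size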
Method in brief: as §1

[5] = P-glycoprotein substrates identified in KB-3-1 adenocarcinoma cell line, qHTS therapeutic library screen (AID 1346986); also: nearly all actives have a fitted effect of over 60% in size;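 also: potency is read from the fitted curve at half-maximal effect; potency is for cytotoxicity meaning loss of cell viability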
Method in brief: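 Using luminescence to quantify ATP, parental and P-gp-overexpressing KB cells were compared after 72 h compound titration. KB-8-5-11 was also run with the P-gp inhibitor tariquidar.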

[6] = NS1 protein of Zika virus - qHTS assay to identify small molecule inhibitors in human HEK 293 cells (AID 1347053); also: nearly all actives have a fitted effect of over 55% in size; also: potency is read from the fitted curve at half-maximal effect
Method in brief: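 Readout was TR-FRET using paired anti-NS1 antibodies after 24 h infection of HEK 293 cells with ZIKV MR766 (MOI = 0.5). Compound preceded virus by 1 h; reduced signal reflects lower NS1 expression.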

[7] = qHTS of pediatric cancer cell lines to identify multiple opportunities for drug repurposing: Primary screen for TC32 cells (AID 1347089); also: nearly all actives have a fitted effect of over 60% in size; also: potency is read from the fitted curve at half-maximal effect
Method in brief: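 In the primary qHTS, MIPE compounds were tested at 11 concentrations (0.78 nM to 46 µM) and NPC compounds at 8 (0.59 nM to 46 µM) on TC32 cells for 48 h. CellTiter-Glo luminescence gave viability.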

[8] = qHTS assay to identify small molecule inhibitors of chordoma cells - UCH-2 (AID 1259356); also: series mostly up to about 46 µM
[9] = P-glycoprotein substrates identified in KB-8-5-11 adenocarcinoma cell line, qHTS therapeutic library screen (AID 1346987); also: nearly all actives have a fitted effect of over 65% in size; also: potency is read from the fitted curve at half-maximal effect
Method in brief: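 In this qHTS, P-gp-rich KB-8-5-11 cells received library compounds across a concentration range. Viability was quantified by luminescence after 72 h at 37 degree C.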

[10] = Natriuretic polypeptide receptor (hNpr1) antagonism - Pilot counterscreen GloSensor control cell line (AID 1347045; calls by dose curve; also: series mostly up to about 38 µM)
Method in brief: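 HEK293 cGMP-sensor cells; 2% GloSensor reagent 2 h RT; LOPAC compounds in 1:5 titrations 30-50 min; 50 uM SNP 20 min; luminescence pre-read and post-read.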

[11] = target: Atrial natriuretic peptide receptor 2 (Homo sapiens) (UniProt P20594); assay: Natriuretic polypeptide receptor (hNpr2) antagonism - Pilot subtype selectivity assay (AID 1347050; calls by dose curve)
Method in brief: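 Read-out: GloSensor luminescence (CCD imager), baseline vs post-stimulation. HEK293 cells expressing hNpr2; compounds pre-incubated 30-50 min at ambient temperature; hNppC 1 nM final, 20 min.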

[12] = target: T1, Tyrosine-protein phosphatase non-receptor type substrate 1 (Homo sapiens) + Leukocyte surface antigen CD47 (Homo sapiens) (UniProt P78324+Q08722); assay: CD47-SIRPalpha protein protein interaction - HTRF assay qHTS validation (AID 1347058; active = well fitted curve in the direction sought with a large enough effect in the signal ratio, not every such curve was filed as active; the % refers to the signal ratio; also: series mostly up to about 38 µM)
Method in brief: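 Soluble extracellular domains (6His-CD47, Avi-tag-biotinylated SIRPalpha) in PBS pH 7.4 with 0.05% IGEPAL CA-630. Compounds were preincubated 30 min at RT with CD47 and anti-His-Eu, then SIRPalpha and SAV-XL665 were added. TR-FRET 665/615 ratio.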

[13] = target: T1, Tyrosine-protein phosphatase non-receptor type substrate 1 (Homo sapiens) + Leukocyte surface antigen CD47 (Homo sapiens); assay: CD47-SIRPalpha protein protein interaction - Alpha assay qHTS validation (AID 1347059);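 also: bead proximity luminescence from CD47 binding SIRPalpha after compound preincubation with SIRPalpha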
Method in brief: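 In PBS (pH 7.4) with 0.05% IGEPAL CA-630, compound is preincubated with biotin-Avi-SIRPalpha ectodomain before His-CD47 ectodomain and affinity beads are added. Light-protected room-temperature incubations; AlphaScreen readout.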

[14] = qHTS of pediatric cancer cell lines to identify multiple opportunities for drug repurposing: Primary screen for DAOY cells (AID 1347090); also: nearly all actives have a fitted effect of over 55% in size; also: potency is read from the fitted curve at half-maximal effect
Method in brief: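 Eight- or eleven-point concentration series, 48 h treatment at 37 degrees C in growth media; readout CellTiter-Glo luminescence. Potency and efficacy were taken from the concentration-response curves.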

[15] = Identifying Small Molecule Inhibitors of Pancreatic Cancer Stem Cells (Panc1, Adherent) (AID 1259362); settings: Potency: viability; also: potency is read from the fitted curve at half-maximal effect
Method in brief: as §2

[16] = Identifying Small Molecule Inhibitors of Pancreatic Cancer Stem Cells (Panc1, Spheroid) (AID 1259359);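 also: compound exposure lasted 48 h before reading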; also: potency is read from the fitted curve at half-maximal effect
Method in brief: as §1

[17] = target: T1, Tyrosine-protein phosphatase non-receptor type substrate 1 (Homo sapiens) + Leukocyte surface antigen CD47 (Homo sapiens); assay: CD47-SIRPalpha protein protein interaction - LANCE assay qHTS validation (AID 1347057; active = well fitted curve in the direction sought with a large enough effect in the signal ratio, with a control signal flat, not every such curve was filed as active; the % refers to the signal ratio; also: series mostly up to about 38 µM)
Method in brief: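 Inhibition of soluble CD47/SIRPalpha ectodomain association by titrated compounds, measured as 665/615 nm time-resolved FRET ratio after sequential 30 min room-temperature incubations.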

T1 sequence (P78324 whole entry, looked up, the tested form may be a part): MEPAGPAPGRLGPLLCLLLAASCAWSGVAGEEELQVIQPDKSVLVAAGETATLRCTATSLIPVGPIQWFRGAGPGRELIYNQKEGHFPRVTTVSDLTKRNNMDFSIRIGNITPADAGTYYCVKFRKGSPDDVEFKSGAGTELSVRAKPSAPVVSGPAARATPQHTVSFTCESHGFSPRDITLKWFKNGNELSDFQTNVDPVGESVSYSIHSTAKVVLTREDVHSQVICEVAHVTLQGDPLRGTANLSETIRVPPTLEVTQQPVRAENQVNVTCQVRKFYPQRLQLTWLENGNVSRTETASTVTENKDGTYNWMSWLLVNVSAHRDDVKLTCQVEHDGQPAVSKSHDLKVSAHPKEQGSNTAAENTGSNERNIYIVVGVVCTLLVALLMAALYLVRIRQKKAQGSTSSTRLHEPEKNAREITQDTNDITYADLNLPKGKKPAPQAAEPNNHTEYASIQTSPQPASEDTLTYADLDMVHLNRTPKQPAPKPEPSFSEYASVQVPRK
T1 sequence (Q08722 whole entry, looked up, the tested form may be a part): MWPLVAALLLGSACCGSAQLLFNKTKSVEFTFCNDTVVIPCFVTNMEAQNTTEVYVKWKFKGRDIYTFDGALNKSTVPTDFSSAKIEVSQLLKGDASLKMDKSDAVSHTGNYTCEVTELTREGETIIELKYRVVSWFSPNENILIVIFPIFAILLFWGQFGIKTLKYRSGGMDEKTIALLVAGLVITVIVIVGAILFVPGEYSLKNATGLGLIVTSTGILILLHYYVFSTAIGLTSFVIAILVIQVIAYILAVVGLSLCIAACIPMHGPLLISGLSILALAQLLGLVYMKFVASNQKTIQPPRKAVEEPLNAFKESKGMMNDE
Chain of Atrial natriuretic peptide receptor 2 (Homo sapiens) (P20594 whole entry, looked up): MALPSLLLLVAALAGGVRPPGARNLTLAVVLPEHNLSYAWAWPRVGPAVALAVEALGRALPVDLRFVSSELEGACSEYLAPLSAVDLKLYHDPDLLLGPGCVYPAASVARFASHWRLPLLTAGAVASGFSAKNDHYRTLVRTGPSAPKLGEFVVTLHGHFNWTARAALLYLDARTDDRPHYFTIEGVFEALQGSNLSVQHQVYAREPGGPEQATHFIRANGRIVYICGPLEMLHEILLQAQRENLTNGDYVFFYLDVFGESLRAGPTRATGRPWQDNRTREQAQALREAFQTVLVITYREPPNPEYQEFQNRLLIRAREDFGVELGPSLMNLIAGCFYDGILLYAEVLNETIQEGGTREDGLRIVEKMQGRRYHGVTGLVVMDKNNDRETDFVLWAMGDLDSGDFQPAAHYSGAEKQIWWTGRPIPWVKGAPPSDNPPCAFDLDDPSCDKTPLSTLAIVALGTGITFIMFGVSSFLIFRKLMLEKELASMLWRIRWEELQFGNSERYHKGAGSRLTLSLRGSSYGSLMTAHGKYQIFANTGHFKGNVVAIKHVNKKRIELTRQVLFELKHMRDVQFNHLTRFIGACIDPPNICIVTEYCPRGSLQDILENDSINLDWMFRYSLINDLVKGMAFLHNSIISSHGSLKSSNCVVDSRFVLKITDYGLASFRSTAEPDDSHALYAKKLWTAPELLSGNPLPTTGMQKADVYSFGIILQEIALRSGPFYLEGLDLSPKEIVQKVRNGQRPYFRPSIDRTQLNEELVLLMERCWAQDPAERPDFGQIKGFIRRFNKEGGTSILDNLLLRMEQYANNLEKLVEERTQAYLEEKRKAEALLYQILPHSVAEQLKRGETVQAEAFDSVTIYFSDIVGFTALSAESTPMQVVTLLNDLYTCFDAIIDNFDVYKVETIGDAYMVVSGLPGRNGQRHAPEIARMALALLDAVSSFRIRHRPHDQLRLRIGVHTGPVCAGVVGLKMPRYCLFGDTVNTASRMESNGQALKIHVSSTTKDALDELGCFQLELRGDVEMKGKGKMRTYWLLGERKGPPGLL

COc1cc(F)c(F)c(Nc2ccc(I)cc2F)c1NS(=O)(=O)C1(C[C@H](O)CO)CC1
inactive: Potency [3] | Potency [5] | Potency [6] | Potency [7]
active: Potency [1] 11.8 µM | Potency [2] 20.9 µM | IC50 (viability decrease) [4] 20.9 µM

O=C1CCc2cc(OCCCCc3nnnn3C3CCCCC3)ccc2N1
inactive: Potency [1] | outcome [8] | Potency [9] | outcome [10] | Potency [11] | Potency [6] | outcome [12] | outcome [13] | Potency [7] | Potency [14]

O=S(=O)(N=Cc1c(O)ccc2ccccc12)c1cccs1
inactive: Potency [2] | Potency [3] | IC50 (viability decrease) [4] | Potency [15] | Potency [6] | Potency [7]
active: Potency [1] 0.372 µM

NC(=O)c1ccc(-c2nc(-c3ccc4c(c3)OCO4)c(-c3ccccn3)[nH]2)cc1
inactive: Potency [1] | Potency [2] | Potency [3] | IC50 (viability decrease) [4] | Potency [15] | Potency [5] | Potency [9] | Potency [6] | Potency [7] | Potency [14]

CCOc1cc(C(=O)Nc2ccc(Cl)c(-c3nc4ccccc4[nH]3)c2)cc(OCC)c1OCC
active: Potency [1] 20.9 µM
inactive: Potency [2] | Potency [3] | IC50 (viability decrease) [4] | Potency [15] | Potency [6] | Potency [7]

O=C1CCC(N2C(=O)c3ccccc3C2=O)C(=O)N1 (centres undefined)
active: Potency [1] 0.0037 µM
inactive: outcome [8] | outcome [10] | Potency [11] | outcome [12] | outcome [13] | Potency [7] | Potency [14]

Cc1ccc(N(CC2=NCCN2)c2cccc(O)c2)cc1
active: Potency [1] 16.6 µM
inactive: outcome [8] | Potency [11] | Potency [6] | Potency [7] | Potency [14]

CCn1c(-c2nonc2N)nc2c(C#CC(C)(C)O)ncc(OC[C@H]3CCCNC3)c21
inactive: Potency [2] | Potency [16] | Potency [9] | Potency [6]
active: Potency [1] 18.7 µM

CS(=O)(=O)c1cccc(CNc2nc(Nc3ccc4c(c3)CCC(=O)N4)ncc2C(F)(F)F)c1
inactive: Potency [2] | Potency [3] | Potency [9] | Potency [6] | outcome [17] | outcome [13]
active: Potency [1] 11.8 µM | IC50 (viability decrease) [4] 3.72 µM

COc1ccccc1[C@H](c1cccc2ccccc12)[C@@](C)(C#N)C(=O)N1CCC(c2cccc(C(F)(F)F)c2)CC1
active: Potency [1] 13.2 µM | IC50 (viability decrease) [4] 6.62 µM
inactive: Potency [2] | Potency [3] | Potency [15] | Potency [6]

O=c1[nH]c(-c2ccc(C(F)(F)F)cc2)nc2c1CSCC2
inactive: Potency [2] | Potency [3] | IC50 (viability decrease) [4] | Potency [15] | Potency [5] | Potency [9] | Potency [6] | Potency [7]
active: Potency [1] 23.5 µM

O=C(O)CCc1ccc(NCc2cccc(Oc3ccccc3)c2)cc1
inactive: Potency [1] | Potency [2] | Potency [3] | IC50 (viability decrease) [4] | Potency [15] | Potency [6] | outcome [12] | outcome [13] | Potency [7] | Potency [14]

S=C(NCc1ccc2c(c1)OCO2)N1CCN(c2ncnc3c2oc2ccccc23)CC1
active: Potency [1] 12.1 µM | Potency [2] 13.2 µM | Potency [16] 7.43 µM | Potency [3] 14.8 µM | IC50 (viability decrease) [4] 4.18 µM | Potency [14] 2.15 µM
inactive: Potency [7]

COc1ccccc1-c1cccc(-c2c(O)c3cc(C#N)c(Cl)cc3[nH]c2=O)c1
inactive: Potency [1] | Potency [2] | Potency [9] | Potency [7] | Potency [14]
active: Potency [15] 1.18 µM

COc1ccc(-c2c(-c3ccc(O)cc3O)n[nH]c2C)cc1
active: IC50 (viability decrease) [4] 26.4 µM
inactive: Potency [1] | Potency [2] | Potency [3] | Potency [7]

Oc1cccc(-c2nc(N3CCOCC3)c3oc4ncccc4c3n2)c1
active: Potency [1] 0.0762 µM | Potency [2] 0.0743 µM | IC50 (viability decrease) [4] 0.105 µM | Potency [5] 0.58 µM | Potency [9] 108 nM and 517 nM | Potency [6] 2.7 µM | Potency [7] 0.758 µM | Potency [14] 2.15 µM

Cc1cc([C@@H](C)Nc2ccccc2C(=O)O)c2nc(N3CCOCC3)cc(=O)n2c1
active: Potency [1] 34 µM | Potency [2] 9.35 µM | Potency [3] 14.8 µM | Potency [7] 12 µM | Potency [14] 0.679 µM

CCn1c(-c2nonc2N)nc2cnc(Oc3cccc(NC(=O)c4ccc(OCCN5CCOCC5)cc4)c3)cc21
inactive: Potency [2] | Potency [15] | Potency [7]
active: Potency [1] 5.9 µM | Potency [5] 3.66 µM | Potency [9] 1.64 µM

Cc1c(CN2CCN(C(=O)C(C)C)CC2)sc2c(N3CCOCC3)nc(-c3cnc(N)nc3)nc12
active: Potency [1] 0.0662 µM | Potency [2] 0.0935 µM | Potency [3] 0.166 µM | Potency [9] 0.0833 µM | Potency [7] 0.466 µM | Potency [14] 0.469 µM

Cc1cc(Nc2nc(N[C@@H](C)c3ncc(F)cn3)ncc2Cl)n[nH]1
active: Potency [1] 16.6 µM | Potency [14] 2.96 µM
inactive: Potency [2] | Potency [3] | IC50 (viability decrease) [4]

O=c1ncn2nc(Sc3ccc(F)cc3F)ccc2c1-c1c(Cl)cccc1Cl
inactive: Potency [1] | Potency [2] | Potency [9] | Potency [6] | Potency [7]

COc1ccc2c3n(c(=NC(=O)c4cccnc4)nc2c1OC)CCN3
inactive: Potency [6]
active: Potency [1] 8.33 µM | Potency [2] 3.72 µM | Potency [3] 5.9 µM | Potency [15] 2.35 µM | Potency [9] 0.651 µM | Potency [14] 1.87 µM

O=C(O)[C@@H](c1ccc(OCc2ccc3ccccc3n2)cc1)C1CCCC1
inactive: Potency [1] | Potency [2] | Potency [3] | Potency [9] | Potency [6] | Potency [7] | Potency [14]

CCOc1ccn(-c2ccc(F)cc2)c(=O)c1C(=O)Nc1ccc(Oc2ccnc(N)c2Cl)c(F)c1
active: Potency [1] 23.5 µM | Potency [2] 18.7 µM | Potency [15] 6.62 µM | Potency [9] 14.8 µM
inactive: Potency [6] | Potency [7]

NC(=O)c1ccc(I)c([N+](=O)[O-])c1
inactive: Potency [1] | Potency [2] | Potency [3] | IC50 (viability decrease) [4] | Potency [9] | Potency [6] | Potency [7] | Potency [14]

COc1cccc2cc(-c3nc(C4CCC(C(=O)O)CC4)n4ncnc(N)c34)[nH]c12 (centres undefined)
inactive: Potency [15] | Potency [6]
active: Potency [1] 0.526 µM | Potency [2] 0.833 µM | Potency [3] 0.372 µM | Potency [5] 1.3 µM | Potency [9] 296 nM and 1.46 µM and 1.3 µM

COc1ccc(COc2cc3oc(=O)c4cc(C(C)O)ccc4c3cc2OC)cc1 (centres undefined)
active: Potency [1] 20.9 µM | Potency [9] 8.33 µM and 3.66 µM
inactive: Potency [2] | Potency [3] | Potency [6] | Potency [7]

O=C1[C@H](Cc2ccc(O)cc2)N2C(=O)CCN(C(=O)NCc3ccccc3)[C@H]2CN1Cc1cccc2ccccc12
active: Potency [1] 1.87 µM | Potency [2] 16.6 µM | Potency [3] 20.9 µM | IC50 (viability decrease) [4] 1.05 µM | Potency [6] 9.35 µM | Potency [7] 11.7 µM | Potency [14] 14.8 µM
